Laboratory results published in PubChem BioAssay (EPA / NIEHS).
Inconclusive results are not listed. Calls of active or inactive are those of the source. Rule for the calls, unless noted: active = hit-call score of the fitted dose curve at least 0.9, where 1 is the maximum; inactive = score below 0.9.

Assays:
[1] = target: Nuclear receptor subfamily 4 group A member 2 (Homo sapiens) (UniProt P43354); assay: ATG_NURR1_TRANS: Attagene TRANS-FACTORIAL HepG2 Assay for human Nuclear Receptor Related Protein 1 (NURR1) (AID 2282985; active = hit-call score of the fitted dose curve at least 0.9, where 1 is the maximum); conditions: HepG2 Attagene TRANS reporter, mRNA readout
Procedure, shortened: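 After 24 h chemical dosing, total RNA from transiently transfected HepG2 cells was reverse-transcribed and reporter cDNA PCR-amplified, FAM-labelled and analysed by capillary electrophoresis. Activity fitted in positive direction, DMSO as negative control.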

[2] = target: Transcriptional activator Myb (Homo sapiens) (UniProt P10242); assay: ATG_Myb_CIS: Attagene CIS-FACTORIAL HepG2 Assay for human Myeloblastosis (Myb) Proto-Oncogene Transcription Factor (AID 2282986); conditions: HepG2 Attagene CIS-FACTORIAL Myb reporter transcription; actives raise or lower the signal
Procedure, shortened: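 Endogenous transcription factor activity at a Myb-responsive cis element is reported in human liver HepG2 cells after 24 h chemical treatment. Reporter mRNA is detected by RT-PCR and capillary electrophoresis fluorescence, with DMSO as baseline.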

[3] = target: Nuclear respiratory factor 1 (Homo sapiens) (UniProt Q16656); assay: ATG_NRF1_CIS: Attagene CIS-FACTORIAL HepG2 Assay for human Nuclear Respiratory Factor 1 (NRF1) Orphan Gene (AID 2282987); conditions: HepG2 NRF1 cis-element reporter, Attagene multiplex; actives raise or lower the signal
Procedure, shortened: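 Human hepatoma HepG2 cells carrying transfected promoter-regulated reporter units were incubated with test chemicals for 24 h. Reporter transcripts were measured by RT-PCR plus capillary electrophoresis, and endpoints derived by bidirectional fitting with DMSO as baseline.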

[4] = ATG_NFI_CIS: Attagene CIS-FACTORIAL HepG2 Assay for human Nuclear Factor I (NFI) (AID 2282989); conditions: HepG2 cis-regulatory reporter, NFI response element transcription; actives raise or lower the signal
Procedure, shortened: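 Cells: human liver HepG2, transiently transfected with promoter-regulated reporter transcription units. Exposure 24 h. Detection: fluorescent RT-PCR products separated by capillary electrophoresis, normalised to DMSO negative control.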

[5] = target: Myc proto-oncogene protein (Homo sapiens) (UniProt P01106); assay: ATG_Myc_CIS: Attagene CIS-FACTORIAL HepG2 Assay for human Myelocytomatosis (Myc) Proto-Oncogene Transcription Factor (AID 2282990); conditions: HepG2, Attagene cis-reporter transcription factor activity; actives raise or lower the signal
Procedure, shortened: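 HepG2 cells transiently transfected with multiple cis-promoter-driven reporter transcription units, so endogenous TF activity is read. After 24 h compound exposure, reporter mRNA was quantified by RT-PCR, 6-FAM labelling, HpaI digestion and capillary electrophoresis; bidirectional fit versus DMSO.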

[6] = ATG_NRF2_ARE_CIS: Attagene CIS-FACTORIAL HepG2 Assay for human Nuclear Factor Erythroid 2 Related Factor 2 (NFR2) response to Antioxidant Response Elements (ARE) (AID 2282992); conditions: HepG2 Attagene ARE/NRF2 reporter, transcription factor activity; actives raise or lower the signal;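 for AC50: reporter mRNA level measured by RT-PCR and capillary electrophoresis fluorescence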
Procedure, shortened: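 Multiplexed reporter mRNA profiling in HepG2 after a 24 h chemical exposure. Curves fitted in both directions relative to DMSO negative control.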

[7] = ATG_Oct_MLP_CIS: Attagene CIS-FACTORIAL HepG2 Assay for human Octamer-Binding Transcription Factor (Oct) (AID 2282993); conditions: HepG2 Attagene cis-factorial Oct reporter, mRNA; actives raise or lower the signal
Procedure, shortened: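 HepG2, transient MRTU transfection, cis promoter elements; 24 h dosing; RT-PCR/CE fluorescence read-out of reporter mRNA; fit both directions vs DMSO.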

[8] = BSK_3C_TissueFactor: BioMAP Diversity Plus: 3C Assay for Tissue Factor Biomarker Activity (AID 2282997); conditions: BioMAP 3C HUVEC, tissue factor biomarker readout; actives raise or lower the signal
Procedure, shortened: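 Dosing of human umbilical vein endothelial cells preceded a 24 h incubation. Tissue Factor was then read by ELISA, with increases and decreases both scored relative to DMSO controls.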

[9] = target: Cellular tumor antigen p53 (Homo sapiens) (UniProt P04637); assay: ATG_p53_CIS: Attagene CIS-FACTORIAL HepG2 Assay for human p53 Transcription Factor (AID 2282994); conditions: HepG2 p53 cis-element reporter, Attagene mRNA; actives raise or lower the signal
Procedure, shortened: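 Multiplexed reporter mRNA assay in human HepG2 liver cells; cis-regulated units report endogenous factor activity. Values come from bidirectional curve fitting against DMSO negative control after 24 h treatment.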

[10] = ATG_NF_kB_CIS: Attagene CIS-FACTORIAL HepG2 Assay for human Nuclear Factor Kappa B (NF-kB) (AID 2282991); conditions: HepG2 Attagene cis-factorial NF-kB reporter mRNA; actives raise or lower the signal
Procedure, shortened: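 Multiplexed cis-reporter assay in transiently transfected HepG2. 24 h treatment; RNA isolated, RT-PCR, labelled fragments resolved by CE. DMSO baseline.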

Chain of Cellular tumor antigen p53 (Homo sapiens) (P04637 whole entry, looked up): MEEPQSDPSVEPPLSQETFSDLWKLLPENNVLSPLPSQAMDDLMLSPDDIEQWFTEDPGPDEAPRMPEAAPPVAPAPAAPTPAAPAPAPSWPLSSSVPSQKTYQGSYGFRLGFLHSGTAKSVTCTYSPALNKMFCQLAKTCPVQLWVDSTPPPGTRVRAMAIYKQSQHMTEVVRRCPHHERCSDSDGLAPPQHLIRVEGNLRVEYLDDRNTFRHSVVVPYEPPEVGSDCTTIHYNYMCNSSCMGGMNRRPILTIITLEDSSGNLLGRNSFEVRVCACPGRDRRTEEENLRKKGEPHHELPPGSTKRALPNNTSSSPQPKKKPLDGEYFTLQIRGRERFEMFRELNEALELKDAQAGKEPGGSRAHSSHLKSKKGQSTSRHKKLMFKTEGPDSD
Chain of Nuclear receptor subfamily 4 group A member 2 (Homo sapiens) (P43354 whole entry, looked up): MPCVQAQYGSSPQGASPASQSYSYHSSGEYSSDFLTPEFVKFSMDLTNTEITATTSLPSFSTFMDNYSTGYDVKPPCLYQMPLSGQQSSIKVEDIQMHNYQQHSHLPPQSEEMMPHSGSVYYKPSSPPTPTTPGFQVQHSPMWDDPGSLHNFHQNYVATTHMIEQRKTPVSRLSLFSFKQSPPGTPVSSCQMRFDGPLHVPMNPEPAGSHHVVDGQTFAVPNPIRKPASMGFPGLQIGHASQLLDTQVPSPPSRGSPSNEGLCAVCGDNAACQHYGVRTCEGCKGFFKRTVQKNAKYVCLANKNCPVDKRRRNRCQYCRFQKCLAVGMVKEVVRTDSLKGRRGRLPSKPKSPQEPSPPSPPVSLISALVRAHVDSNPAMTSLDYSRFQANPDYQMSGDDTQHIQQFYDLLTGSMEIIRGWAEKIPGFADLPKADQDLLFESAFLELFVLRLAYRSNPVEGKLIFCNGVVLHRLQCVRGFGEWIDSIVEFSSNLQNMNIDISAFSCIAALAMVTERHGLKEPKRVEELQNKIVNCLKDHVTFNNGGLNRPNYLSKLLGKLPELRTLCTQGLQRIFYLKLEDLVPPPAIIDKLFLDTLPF
Chain of Nuclear respiratory factor 1 (Homo sapiens) (Q16656 whole entry, looked up): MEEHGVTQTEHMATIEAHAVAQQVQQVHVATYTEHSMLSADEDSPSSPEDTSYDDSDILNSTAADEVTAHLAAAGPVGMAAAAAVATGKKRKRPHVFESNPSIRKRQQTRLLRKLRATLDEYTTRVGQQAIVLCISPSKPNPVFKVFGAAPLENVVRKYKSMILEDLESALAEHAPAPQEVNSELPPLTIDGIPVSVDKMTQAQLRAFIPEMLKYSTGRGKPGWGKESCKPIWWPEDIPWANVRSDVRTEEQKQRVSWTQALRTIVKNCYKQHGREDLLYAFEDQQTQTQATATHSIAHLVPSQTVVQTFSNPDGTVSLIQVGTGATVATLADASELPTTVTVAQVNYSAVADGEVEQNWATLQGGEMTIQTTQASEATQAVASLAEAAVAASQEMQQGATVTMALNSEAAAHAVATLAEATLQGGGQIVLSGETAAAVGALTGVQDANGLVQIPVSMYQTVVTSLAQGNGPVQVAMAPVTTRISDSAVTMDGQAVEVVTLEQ
Chain of Myc proto-oncogene protein (Homo sapiens) (P01106 whole entry, looked up): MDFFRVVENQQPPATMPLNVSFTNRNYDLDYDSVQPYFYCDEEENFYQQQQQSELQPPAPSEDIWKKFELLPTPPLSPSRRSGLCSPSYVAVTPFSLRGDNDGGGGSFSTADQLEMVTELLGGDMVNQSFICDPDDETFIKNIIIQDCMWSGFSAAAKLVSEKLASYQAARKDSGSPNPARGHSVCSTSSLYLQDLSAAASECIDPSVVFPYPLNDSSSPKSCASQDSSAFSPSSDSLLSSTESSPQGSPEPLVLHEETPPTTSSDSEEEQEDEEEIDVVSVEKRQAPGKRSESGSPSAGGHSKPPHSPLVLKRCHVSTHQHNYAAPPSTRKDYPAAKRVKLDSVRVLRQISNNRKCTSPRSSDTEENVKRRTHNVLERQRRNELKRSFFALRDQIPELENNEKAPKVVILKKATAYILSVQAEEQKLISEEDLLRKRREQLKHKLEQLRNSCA
Chain of Transcriptional activator Myb (Homo sapiens) (P10242 whole entry, looked up): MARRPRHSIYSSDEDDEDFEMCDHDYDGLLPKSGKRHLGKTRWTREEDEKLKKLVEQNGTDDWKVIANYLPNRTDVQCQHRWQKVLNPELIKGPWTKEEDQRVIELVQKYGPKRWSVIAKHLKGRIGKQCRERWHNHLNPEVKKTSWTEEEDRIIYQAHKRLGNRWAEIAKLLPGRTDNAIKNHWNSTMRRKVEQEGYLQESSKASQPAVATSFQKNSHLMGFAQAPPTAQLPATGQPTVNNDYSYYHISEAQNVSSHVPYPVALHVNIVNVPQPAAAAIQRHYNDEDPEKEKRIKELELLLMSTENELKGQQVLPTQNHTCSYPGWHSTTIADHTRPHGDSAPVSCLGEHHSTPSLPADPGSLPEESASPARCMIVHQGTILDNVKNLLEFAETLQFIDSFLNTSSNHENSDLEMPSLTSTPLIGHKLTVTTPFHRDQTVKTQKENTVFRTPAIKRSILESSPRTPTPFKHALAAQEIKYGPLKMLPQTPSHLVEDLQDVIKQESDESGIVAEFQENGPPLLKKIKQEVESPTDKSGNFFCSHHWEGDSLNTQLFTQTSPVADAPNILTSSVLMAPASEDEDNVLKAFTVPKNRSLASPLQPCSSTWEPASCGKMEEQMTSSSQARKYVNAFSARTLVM

Row | SMILES | outcome [1] | outcome [2] | AC50 [3] | outcome [4] | outcome [5] | AC50 [6] | AC50 [7] | outcome [8] | outcome [3] | outcome [9] | outcome [6] | outcome [7] | AC50 [8] | AC50 [4] | outcome [10] | AC50 [1] | AC50 [2]
1 | CO/N=C(/C1=NOCCO1)c1ccccc1Oc1ncnc(Oc2ccccc2Cl)c1F | inactive | inactive | 5.54 µM (active) | inactive | inactive | 0.946 µM (active) | 0.833 µM (active) | inactive |  |  |  |  |  |  |  |  | 
2 | COC(=O)c1c(C(F)F)nc(C(F)(F)F)c(C2=NCCS2)c1CC(C)C | inactive | inactive |  | inactive | inactive | 2.14 µM (active) | 9.92 µM (active) | inactive | inactive | inactive |  |  |  |  |  |  | 
3 | CCCCC(C#N)(Cn1cncn1)c1ccc(Cl)cc1 (stereo unspecified) | inactive | inactive |  | inactive | inactive |  |  | inactive | inactive |  | inactive | inactive |  |  |  |  | 
4 | Clc1nc(Cl)nc(Nc2ccccc2Cl)n1 | inactive | inactive |  | inactive | inactive | 29.4 µM (active) |  | inactive | inactive | inactive |  | inactive |  |  |  |  | 
5 | CCCCOCN(C(=O)CCl)c1c(CC)cccc1CC | inactive | inactive |  | inactive | inactive | 0.547 µM (active) |  |  | inactive |  |  | inactive | 16 µM (active) |  |  |  | 
6 | CC1(C)CCC(=Cc2ccc(Cl)cc2)C1(O)Cn1cncn1 (stereo unspecified) | inactive | inactive |  | inactive | inactive | 3.91 µM (active) | 13.3 µM (active) | inactive | inactive | inactive |  |  |  |  |  |  | 
7 | CCC(C)n1c(=O)[nH]c(C)c(Br)c1=O (stereo unspecified) | inactive | inactive |  | inactive | inactive |  |  | inactive | inactive |  | inactive | inactive |  |  |  |  | 
8 | CCOP(=O)(OCC)Oc1nc(Cl)c(Cl)cc1Cl | inactive | inactive |  | inactive | inactive | 33.4 µM (active) | 50 µM (active) | inactive | inactive | inactive |  |  |  |  |  |  | 
9 | CNC(=O)Oc1cccc2ccccc12 | inactive | inactive |  |  | inactive | 15.6 µM (active) | 50 µM (active) | inactive | inactive | inactive |  |  |  | 74.5 µM (active) | inactive |  | 
10 | COCC(C)N(C(=O)CCl)c1c(C)csc1C (stereo unspecified) | inactive | inactive |  | inactive | inactive | 2.31 µM (active) |  | inactive | inactive | inactive |  | inactive |  |  |  |  | 
11 | COP(=O)(OC)O/C(C)=C/C(=O)N(C)C | inactive | inactive |  | inactive | inactive |  |  | inactive | inactive | inactive | inactive | inactive |  |  |  |  | 
12 | O=P(O)(O)CCCl | inactive | inactive |  | inactive | inactive |  |  | inactive | inactive | inactive | inactive | inactive |  |  |  |  | 
13 | N#Cc1c[nH]cc1-c1cccc2c1OC(F)(F)O2 |  | inactive |  | inactive | inactive | 13.2 µM (active) | 13.9 µM (active) | inactive | inactive |  |  |  |  |  |  | 7.82 µM (active) | 
14 | CCOP(=S)(OCC)Oc1nc(Cl)n(C(C)C)n1 | inactive | inactive |  | inactive | inactive | 1.74 µM (active) |  | inactive | inactive | inactive |  | inactive |  |  |  |  | 
15 | CCCCC(O)(Cn1cncn1)c1ccc(Cl)cc1Cl (stereo unspecified) | inactive | inactive |  | inactive | inactive | 20.8 µM (active) | 62.5 µM (active) | inactive | inactive |  |  |  |  |  |  |  | 
16 | COP(=S)(OC)Oc1ccc([N+](=O)[O-])c(C)c1 | inactive | inactive |  | inactive | inactive | 19.1 µM (active) | 50 µM (active) | inactive | inactive | inactive |  |  |  |  |  |  | 
17 | CCOc1nc(F)cc2nc(S(=O)(=O)Nc3c(Cl)cccc3Cl)nn12 | inactive |  |  | inactive | inactive |  |  | inactive | inactive | inactive | inactive | inactive |  |  |  |  | 0.0229 µM (active)
18 | N#CN=C1SCCN1Cc1ccc(Cl)nc1 | inactive | inactive |  | inactive | inactive | 50 µM (active) |  | inactive | inactive |  |  | inactive |  |  |  |  | 
19 | CC(C)NC(=O)N1CC(=O)N(c2cc(Cl)cc(Cl)c2)C1=O | inactive | inactive |  | inactive | inactive | 7.39 µM (active) |  | inactive | inactive |  |  | inactive |  |  | inactive |  | 
20 | CNC(=O)N(C)c1nnc(C(C)(C)C)s1 | inactive | inactive |  | inactive | inactive | 60.1 µM (active) |  | inactive | inactive |  |  | inactive |  |  |  |  | 
21 | COC(=O)NC(=S)Nc1ccccc1NC(=S)NC(=O)OC | inactive | inactive |  | inactive | inactive | 11.6 µM (active) | 30.8 µM (active) | inactive | inactive |  |  |  |  |  |  |  | 
22 | CC1(C)C(C(=O)OC(C#N)c2cccc(Oc3ccccc3)c2)C1(C)C (stereo unspecified) | inactive | inactive |  | inactive | inactive | 0.913 µM (active) |  | inactive | inactive | inactive |  | inactive |  |  | inactive |  | 
